Test systems include SR leukemia; RPMI-8226 leukemia; OVCAR-8 ovarian; OVCAR-4 ovarian; SK-OV-3 ovarian; IGROV1 ovarian; OVCAR-3 ovarian; HS 578T breast; NCI/ADR-RES ovarian; T-47D breast; BT-549 breast; MDA-MB-435 melanoma; SW-620 colon; MCF7 breast; HCT-116 colon; HCC-2998 colon; KM12 colon; OVCAR-5 ovarian.
Holding throughout (assay): NCI-60 one-dose screen, 48 h (100 = growth as untreated, 0 = no growth, -100 = all killed)
Common to all, as to settings: 10 µM unless noted

SMILES strings stand for the structures. The panel holds about 83,000 compounds, 20% with a hit somewhere; the sample as a whole holds those more often.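 Each cell line was grown in a 96-well plate and treated with one concentration of compound for 48 hours. Values below 10 were considered active.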 Values without a mark were called inactive. Calls of active or inactive are those of the source.

Regarding `COc1ccc(-c2cnnn2-c2nonc2-n2cccc2)cc1OC`, the growth is -4.66% (active) in the assay with SR leukemia; 52.2% in the assay with RPMI-8226 leukemia; 66.5% with OVCAR-8 ovarian; 90.6% in the assay with OVCAR-4 ovarian; 61.8% in the assay on SK-OV-3 ovarian; 62.4% in the assay with IGROV1 ovarian. Further, the growth in the assay with OVCAR-3 ovarian is 30.2%; in the assay on HS 578T breast it was 82.5%; in the assay with NCI/ADR-RES ovarian, 18.3%; in the assay on T-47D breast it was 45.3%; with BT-549 breast, 60.1%; with MDA-MB-435 melanoma it was -36.9% (active). Also, the growth in the assay with SW-620 colon was 27%; in the assay on MCF7 breast, 30.4%; in the assay on HCT-116 colon, 35.6%; in the assay with HCC-2998 colon it was 62%; in the assay on KM12 colon, 31.7%.

As for `COc1ccc(C(=O)NC(=O)Nc2cc3c(cc2F)/C(=C/c2[nH]c(C)c(CCC(=O)O)c2C)C(=O)N3)c(F)c1`, the growth is 26.5% with SR leukemia; -2.09% (active) in the assay with RPMI-8226 leukemia; 6.72% (active) with OVCAR-8 ovarian; 63.1% with OVCAR-5 ovarian; 60.5% in the assay on SK-OV-3 ovarian; 37.4% in the assay on IGROV1 ovarian. For the same compound, the growth with OVCAR-3 ovarian was 36.8%; in the assay with HS 578T breast, 16.3%; in the assay with NCI/ADR-RES ovarian, 83.9%; with T-47D breast, 47.8%; in the assay with BT-549 breast, 25.2%; with MDA-MB-435 melanoma, 36.8%. In addition, the growth in the assay on SW-620 colon is 26.6%; in the assay with MCF7 breast it was 41.7%; in the assay with HCC-2998 colon it was 50.3%; in the assay on KM12 colon, 11.7%.

As to `CCCC(=O)Oc1ccc(/C(=C(\C)c2ccccc2)c2ccc(OCCN(CC)CC)cc2)cc1`, the growth is 28.2% in the assay with SR leukemia; 55.4% in the assay on RPMI-8226 leukemia; 83.3% in the assay on OVCAR-8 ovarian; 88.7% in the assay on OVCAR-5 ovarian; 91.7% in the assay on SK-OV-3 ovarian; 90.7% in the assay with IGROV1 ovarian. Further, the growth was 94.9% in the assay on OVCAR-3 ovarian; 42.6% with HS 578T breast; 86.7% in the assay on NCI/ADR-RES ovarian; 46.8% in the assay with T-47D breast; 78.7% with BT-549 breast; 73.3% in the assay with MDA-MB-435 melanoma. For the same compound, the growth is 84.5% with SW-620 colon; 34.5% in the assay with MCF7 breast; 47.8% in the assay on HCT-116 colon; 83.2% in the assay with HCC-2998 colon; 79.5% with KM12 colon.

Turning to `O=[N+]([O-])c1ccc(C(c2ccccc2)c2ccccc2)cc1`, the growth with SR leukemia was 90.8%; in the assay with RPMI-8226 leukemia, 98.1%; in the assay with OVCAR-8 ovarian it was 107%; in the assay on OVCAR-5 ovarian, 96.6%; with SK-OV-3 ovarian, 102%; in the assay on IGROV1 ovarian, 84.4%. Also, the growth with OVCAR-3 ovarian was 98.9%; in the assay with HS 578T breast it was 109%; in the assay with NCI/ADR-RES ovarian, 88.8%; with T-47D breast it was 109%; with MDA-MB-435 melanoma, 99.5%; with SW-620 colon, 87.5%. Moreover, the growth in the assay on MCF7 breast was 84.9%; with HCT-116 colon, 70.4%; in the assay with HCC-2998 colon, 92%; with KM12 colon, 90.9%.

`CN(C)CCN1C(=O)c2ccc3c4c(ccc(c24)C1=O)C(=O)N(CCN=C=S)C3=O`: the growth in the assay on SR leukemia was -39.7% (active); in the assay on RPMI-8226 leukemia, -45% (active); with OVCAR-8 ovarian, -88.7% (active); in the assay with OVCAR-4 ovarian it was -94.3% (active); in the assay on SK-OV-3 ovarian, -97% (active); in the assay on IGROV1 ovarian, -64.3% (active). Further, the growth with OVCAR-3 ovarian is -96.5% (active); in the assay with HS 578T breast, -6.37% (active); with NCI/ADR-RES ovarian it was -57.3% (active); in the assay on T-47D breast, -54.5% (active); in the assay with BT-549 breast, -87.5% (active); with MDA-MB-435 melanoma it was -90.9% (active). Moreover, the growth with SW-620 colon was -68.1% (active); with MCF7 breast it was -67.7% (active); in the assay on HCT-116 colon, -71.9% (active); in the assay on HCC-2998 colon, -87.4% (active); in the assay with KM12 colon it was -93% (active).

For the compound `CC[N+](CC)=c1cc2oc3cc(N(C)C)ccc3nc-2cc1C`, the growth with SR leukemia was 59%; in the assay with RPMI-8226 leukemia, 45.3%; with OVCAR-8 ovarian, 8.33% (active); in the assay on OVCAR-5 ovarian, -27.6% (active); in the assay on SK-OV-3 ovarian, 59.9%; in the assay on IGROV1 ovarian, -56.4% (active). The growth is -55.6% (active) with OVCAR-3 ovarian; 89.1% in the assay with HS 578T breast; 79.3% in the assay with NCI/ADR-RES ovarian; 60.2% with BT-549 breast; 50.8% in the assay with MDA-MB-435 melanoma; 15.9% in the assay on SW-620 colon. In addition, the growth with HCT-116 colon was 7.17% (active); in the assay with HCC-2998 colon, 32.3%; in the assay on KM12 colon, 33.3%.

Regarding `C/C=C(\C)C(C(=O)NC1CCCCC1)N(C(=O)C1CCc2cc(F)ccc2O1)c1ccc(Cl)cc1` (stereo unspecified), the growth is 111% in the assay on SR leukemia; 100% with RPMI-8226 leukemia; 98.3% in the assay on OVCAR-8 ovarian; 103% with OVCAR-5 ovarian; 98.4% in the assay on SK-OV-3 ovarian; 103% in the assay on IGROV1 ovarian. In addition, the growth in the assay on OVCAR-3 ovarian was 111%; in the assay with HS 578T breast it was 94.7%; with NCI/ADR-RES ovarian, 97.2%; in the assay on T-47D breast it was 95.2%; in the assay with BT-549 breast, 98.3%; with SW-620 colon, 103%. The growth in the assay on MCF7 breast is 99.1%; in the assay on HCT-116 colon, 103%; with HCC-2998 colon, 94.9%; in the assay on KM12 colon, 111%.

As to `Cc1ccc(S(=O)(=O)NC(=O)n2cc(-c3ccncc3)c(-c3ccc(Cl)c(O)c3)n2)cc1`, the growth with SR leukemia is 83.3%; in the assay with RPMI-8226 leukemia, 99.9%; in the assay on OVCAR-8 ovarian, 99%; in the assay with OVCAR-5 ovarian, 114%; with SK-OV-3 ovarian, 101%; in the assay on IGROV1 ovarian, 112%. The growth in the assay on OVCAR-3 ovarian was 146%; with HS 578T breast, 107%; with NCI/ADR-RES ovarian, 104%; in the assay on T-47D breast, 108%; in the assay on BT-549 breast, 106%; with MDA-MB-435 melanoma it was 82.2%. Further, the growth is 131% with SW-620 colon, 124% in the assay on MCF7 breast, 96% in the assay on HCT-116 colon and 118% in the assay on KM12 colon.

Take `CN(C)CCCC(C#N)c1ccccc1` (stereo unspecified): the growth in the assay on SR leukemia was 96.2%; in the assay with RPMI-8226 leukemia, 108%; in the assay on OVCAR-8 ovarian, 112%; with OVCAR-5 ovarian, 117%; with SK-OV-3 ovarian, 107%; in the assay with IGROV1 ovarian, 132%. Also, the growth in the assay with OVCAR-3 ovarian was 117%; in the assay on HS 578T breast it was 121%; with NCI/ADR-RES ovarian, 108%; with BT-549 breast, 111%; with MDA-MB-435 melanoma, 115%; with SW-620 colon, 106%. Further, the growth in the assay with MCF7 breast was 100%; with HCT-116 colon it was 107%; in the assay with HCC-2998 colon it was 105%; in the assay with KM12 colon, 111%.
